Structures can show the parent of a compound that is named as a salt.
How the values were obtained:
Settings in all cases: 10 µM; exposure time 6 h
[1] = system: Danio rerio larvae (5 dpf); test: difference in excitability vs DMSO (percentage points); higher = more excitable than DMSO
Method in brief: (§1)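 Library compounds were tested at 10 µM final in 100 µL egg water on wild-type 5 dpf zebrafish larvae in 96-well plates for 6 h, with 48 larvae per compound. After 3 h, plates at 28.5 ℃ were imaged every 6 s during a 3-h run of moving lines and 100 ms, 400Hz tones. Behaviours were quantified by Z-LaP Tracker and reported as the compound mean less the vehicle control mean, in percentage points.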

[2] = system: Danio rerio larvae (5 dpf); test: difference in startle response vs DMSO (percentage points); higher = stronger startle than DMSO
Method in brief: as §1

[3] = system: Danio rerio larvae (5 dpf); test: difference in activity during first hour vs DMSO (percentage points); higher = more activity than DMSO
Method in brief: as §1

[4] = system: Danio rerio larvae (5 dpf); test: difference in habituation to acoustic stimuli vs DMSO (percentage points); higher = more habituation than DMSO
Method in brief: as §1

[5] = system: Danio rerio larvae (5 dpf); test: difference in combined optomotor response to red, green and blue moving lines vs DMSO (percentage points); higher = stronger optomotor response than DMSO
Method in brief: as §1

SMILES	difference in excitability [1]	difference in startle response [2]	difference in activity during first hour [3]	difference in habituation to acoustic stimuli [4]	difference [5]
CC(=O)N(CC(O)CO)c1c(I)c(C(=O)NCC(O)CO)c(I)c(C(=O)NCC(O)CO)c1I (stereo not given) [Iohexol]	1.55	0.754	5.28	-1.14	-0.849
CC(C)C(=O)Oc1ccc(CO)cc1[C@H](CCN(C(C)C)C(C)C)c1ccccc1 [Fesoterodine (fumarate)]	4.21	-11.4	2.92	-7.33	-6.79
O=C1CN2Cc3c(ccc(Cl)c3Cl)N=C2N1 [Anagrelide (hydrochloride)]	11.5	-3.44	-9.48	7.77	3.07
CN1C(=O)OC(C)(C)C1=O [Trimethadione]	6.43	11.1	-6	3.86	-0.0394
C[C@]12C=CC(=O)C=C1CC[C@@H]1[C@@H]2C(=O)C[C@@]2(C)[C@H]1CC[C@]2(O)C(=O)CO [Prednisone]	14.1	2.97	-14.4	6.62	-4.57
C=CC1=C(C(=O)O)N2C(=O)[C@@H](NC(=O)/C(=N\OCC(=O)O)c3csc(N)n3)[C@H]2SC1 [Cefixime]	-0.725	-0.605	11.6	8.39	10.8
CN1CCN(C2=Nc3ccccc3Oc3ccc(Cl)cc32)CC1 [Loxapine (succinate)]	20.5	-13.4	43.6	-11	-0.239
COc1ccc(OC)c(C(O)CNC(=O)CN)c1 (stereo not given) [Midodrine (hydrochloride)]	7.59	-5.94	6.73	0.23	5.44
COC(=O)[C@@H]1CC2=CC(=O)CC[C@]2(C)[C@@]23O[C@@H]2C[C@@]2(C)[C@@H](CC[C@@]24CCC(=O)O4)[C@H]13 [Eplerenone]	2.31	-5.25	4.97	4.87	4.83
Cc1nnc(C(C)C)n1C1C[C@H]2CC[C@@H](C1)N2CC[C@H](NC(=O)C1CCC(F)(F)CC1)c1ccccc1 (stereo in doubt) [Maraviroc]	11.9	-3.97	5.94	-1.89	4.5
O=C(C1CCCCC1)N1CC(=O)N2CCc3ccccc3C2C1 (stereo not given) [Praziquantel]	27.3	13.2	-17.7	11	10.4
Nc1nc(=S)c2[nH]cnc2[nH]1 [6-Thioguanine]	2.87	-3.35	1.36	0.958	6.09
CC(C)CCCCC(=O)N[C@@H](CCNCS(=O)(=O)O)C(=O)N[C@H](C(=O)N[C@@H](CCNCS(=O)(=O)O)C(=O)N[C@H]1CCNC(=O)[C@H]([C@@H](C)O)NC(=O)[C@H](CCNCS(=O)(=O)O)NC(=O)[C@H](CCNCS(=O)(=O)O)NC(=O)[C@H](CC(C)C)NC(=O)[C@@H](CC(C)C)NC(=O)[C@H](CCNCS(=O)(=O)O)NC1=O)[C@@H](C)O.CC[C@@H](C)CCCCC(=O)N[C@@H](CCNCS(=O)(=O)O)C(=O)N[C@H](C(=O)N[C@@H](CCNCS(=O)(=O)O)C(=O)N[C@H]1CCNC(=O)[C@H]([C@@H](C)O)NC(=O)[C@H](CCNCS(=O)(=O)O)NC(=O)[C@H](CCNCS(=O)(=O)O)NC(=O)[C@H](CC(C)C)NC(=O)[C@@H](CC(C)C)NC(=O)[C@H](CCNCS(=O)(=O)O)NC1=O)[C@@H](C)O [Colistin Methanesulfonate (sodium salt)]	20.4	-4.76	4.65	0.808	-2.32
COc1ccc2c3c1O[C@H]1C[C@@H](O)C=C[C@@]31CCN(C)C2 [Galantamine]	1.36	-0.28	15.8	-3.53	4.1
COc1cc2nc(N(C)CCCNC(=O)C3CCCO3)nc(N)c2cc1OC (stereo not given) [Alfuzosin (hydrochloride)]	9.01	2.43	5.63	-6.84	1.55
COc1nc(N)nc2c1ncn2[C@@H]1O[C@H](CO)[C@@H](O)[C@@H]1O [Nelarabine]	19.6	1.82	-4.45	-0.162	2.02
CC1(C)CCC(CN2CCN(c3ccc(C(=O)NS(=O)(=O)c4ccc(NCC5CCOCC5)c([N+](=O)[O-])c4)c(Oc4cnc5[nH]ccc5c4)c3)CC2)=C(c2ccc(Cl)cc2)C1	0.697	-11.3	10.4	2.22	3.34
CN(C)C(=O)N[C@H]1CC[C@H](CCN2CCN(c3cccc(Cl)c3Cl)CC2)CC1 [Cariprazine (hydrochloride)]	11.3	-2.66	-2.12	-3.39	-1.22
CCc1cccc2c3c([nH]c12)C(CC)(CC(=O)O)OCC3 (stereo not given) [Etodolac]	-4.84	7.75	13.6	4.08	3.56
CCOc1cc([C@@H](CS(C)(=O)=O)N2C(=O)c3cccc(NC(C)=O)c3C2=O)ccc1OC [Apremilast]	0.408	3.1	-6.82	-0.561	-3.01
CC(=O)[C@@]1(O)CC[C@H]2[C@@H]3C[C@H](C)C4=CC(=O)C=C[C@]4(C)[C@@]3(F)[C@@H](O)C[C@@]21C [Fluorometholone]	5.46	1.23	-2.26	4.02	1.57
COc1cc(Nc2ncc(F)c(Nc3ccc4c(n3)N(COP(=O)(O)O)C(=O)C(C)(C)O4)n2)cc(OC)c1OC [R788 (sodium salt)]	4.23	4.11	7.65	-1.65	2.43
CCCCCOC(=O)Nc1nc(=O)n([C@@H]2O[C@H](C)[C@@H](O)[C@H]2O)cc1F [Capecitabine]	-2.56	-2.24	-0.876	-0.579	-1.26

SMILES	difference in excitability [1]	difference in startle response [2]	difference in activity during first hour [3]	difference in habituation to acoustic stimuli [4]	difference [5]
CCC[C@H](N[C@@H](C)C(=O)N1[C@H](C(=O)O)C[C@@H]2CCCC[C@@H]21)C(=O)OCC [Perindopril]	1.68	3.45	15	-4.9	1.2
CS(=O)(=O)CCNCc1ccc(-c2ccc3ncnc(Nc4ccc(OCc5cccc(F)c5)c(Cl)c4)c3c2)o1 [Lapatinib]	-0.459	0.335	-8.64	-0.929	1.37
COc1ccc(CC2c3cc(OC)c(OC)cc3CC[N+]2(C)CCC(=O)OCCCCCOC(=O)CC[N+]2(C)CCc3cc(OC)c(OC)cc3C2Cc2ccc(OC)c(OC)c2)cc1OC (stereo not given) [Atracurium (besylate)]	5.62	-4.13	-9.46	-3.02	-3.83
CCCCCCCCc1ccc(CCC(N)(CO)CO)cc1 [Fingolimod]	5.87	-4.94	-2.73	-2	-4.81
c1cc(CN2CCCNCCNCCCNCC2)ccc1CN1CCCNCCNCCCNCC1 [Plerixafor (hydrochloride hydrate)]	11.6	-7.66	-16	-5.73	-15.1
CCCCCCCCCCCCCCCC(=O)OC/C=C(C)/C=C/C=C(C)/C=C/C1=C(C)CCCC1(C)C [Retinyl Palmitate]	6.81	5.22	3.08	2.4	-4.44
Cc1nccn1CC1CCc2c(c3ccccc3n2C)C1=O (stereo not given) [Ondansetron (hydrochloride hydrate)]	12.1	-1.85	6.77	-3.59	4.66
NC(=O)OCC(COC(N)=O)c1ccccc1 [Felbamate]	-5.58	2.01	9.63	-0.648	2.98
O=C1NC(c2ccccc2)(c2ccccc2)C(=O)N1COP(=O)(O)O [Fosphenytoin (sodium salt)]	1.33	6.03	-3.5	3.61	0.0516
CCOCCn1c(N2CCCN(C)CC2)nc2ccccc21 [Emedastine (fumarate)]	5.25	8.02	5.05	0.658	-3.97
Fc1ccc([C@@H]2CCNC[C@H]2COc2ccc3c(c2)OCO3)cc1 [Paroxetine (hydrochloride)]	11	-3.61	-22.3	-3.35	-11.4
Nc1ccc(O)c(C(=O)O)c1 [5-Aminosalicylic Acid]	2.98	0.822	3.09	1.77	-0.0944
CC(N)C12CC3CC(CC(C3)C1)C2 (stereo not given) [Rimantadine (hydrochloride)]	3.64	-0.673	-3.58	3.17	-3.34
O=C1c2cccc3c2[C@H](CCC3)CN1[C@@H]1CN2CCC1CC2 [Palonosetron (hydrochloride)]	16.7	-3.75	19.7	2.14	4.37
Nc1nc(=O)c2nc(CNc3ccc(C(=O)N[C@@H](CCC(=O)O)C(=O)O)cc3)cnc2[nH]1 [Folic Acid]	7.04	-0.204	15.5	2.6	6.5
CCc1c(C)[nH]c2c1C(=O)C(CN1CCOCC1)CC2 (stereo not given) [Molindone (hydrochloride)]	4.99	-3.27	-7.67	-1.62	-2.83
Cc1onc(-c2c(Cl)cccc2Cl)c1C(=O)N[C@@H]1C(=O)N2[C@@H]1SC(C)(C)[C@@H]2C(=O)O [Dicloxacillin (sodium salt hydrate)]	9.09	-2.02	8.63	-4	0.484
C/C=C1\NC(=O)[C@H]2CSSCC/C=C/[C@H](CC(=O)N[C@H](C(C)C)C(=O)N2)OC(=O)[C@H](C(C)C)NC1=O [Romidepsin]	2.86	-0.00342	21	0.496	8.55
C[N+](C)(C)CC=O [Betaine Aldehyde (chloride)]	7.5	1.56	10.1	-0.929	4.79
O=c1[nH]c(=O)n([C@H]2C[C@H](O)[C@@H](CO)O2)cc1F [Floxuridine]	5.02	-2.11	5.28	-3.55	1.72
O=C(c1cc(Cc2n[nH]c(=O)c3ccccc23)ccc1F)N1CCN(C(=O)C2CC2)CC1 [Olaparib]	-5.41	-4.44	2.13	-3.55	4.86
O=C1CN(/N=C/c2ccc(-c3ccc([N+](=O)[O-])cc3)o2)C(=O)N1 [Dantrolene (sodium salt)]	9.39	1.23	-7.55	0.0919	0.433
CCN(CC)C(=S)SSC(=S)N(CC)CC [Disulfiram]	12.2	-15.9	38.4	-13	-9.71

Reference: the supplement of paper PMC10515830
